Our source for the composite z-score and z-score values is PubChem BioAssay.

Molecules are shown by their SMILES. Calls of active or inactive are those of the source. Unless noted, how the calls were made is not given here.

Assay [1] is described as follows: compounds binding Alexa647 anti-His antibody – biochemical, small-molecule microarray, 635 nm fluorescence, artefact control for SMM control protein annotation, primary screen (AID 1128).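 Further: score merges feature fluorescence with signal-to-noise for each printed compound spot.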 As to conditions: higher = more signal.
Assay [2] concerns Human papillomavirus type 1a E7 protein (residues 1-88). Briefly: HPV1a E7 small-molecule binders, primary screen, biochemical, small-molecule microarray, residues 1-88, 635 nm (AID 1129). The settings on record: small-molecule microarray binding, fluorescence 635 nm; higher = more signal.
For assay [3], the target named is Focal adhesion kinase 1 (Homo sapiens) (UniProt Q05397). Briefly: PTK2 protein binding on printed compound slides – biochemical, small-molecule microarray, 635/667 nm fluorescence, BSA, DTT, primary screen (AID 1130).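 Further: composite of spot emission at 667 nm and signal to noise over triplicate slides.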 As to conditions: 635 nm fluorescence, higher = more signal.
Focal adhesion kinase 1 (Homo sapiens), sequence (Q05397 whole entry, looked up): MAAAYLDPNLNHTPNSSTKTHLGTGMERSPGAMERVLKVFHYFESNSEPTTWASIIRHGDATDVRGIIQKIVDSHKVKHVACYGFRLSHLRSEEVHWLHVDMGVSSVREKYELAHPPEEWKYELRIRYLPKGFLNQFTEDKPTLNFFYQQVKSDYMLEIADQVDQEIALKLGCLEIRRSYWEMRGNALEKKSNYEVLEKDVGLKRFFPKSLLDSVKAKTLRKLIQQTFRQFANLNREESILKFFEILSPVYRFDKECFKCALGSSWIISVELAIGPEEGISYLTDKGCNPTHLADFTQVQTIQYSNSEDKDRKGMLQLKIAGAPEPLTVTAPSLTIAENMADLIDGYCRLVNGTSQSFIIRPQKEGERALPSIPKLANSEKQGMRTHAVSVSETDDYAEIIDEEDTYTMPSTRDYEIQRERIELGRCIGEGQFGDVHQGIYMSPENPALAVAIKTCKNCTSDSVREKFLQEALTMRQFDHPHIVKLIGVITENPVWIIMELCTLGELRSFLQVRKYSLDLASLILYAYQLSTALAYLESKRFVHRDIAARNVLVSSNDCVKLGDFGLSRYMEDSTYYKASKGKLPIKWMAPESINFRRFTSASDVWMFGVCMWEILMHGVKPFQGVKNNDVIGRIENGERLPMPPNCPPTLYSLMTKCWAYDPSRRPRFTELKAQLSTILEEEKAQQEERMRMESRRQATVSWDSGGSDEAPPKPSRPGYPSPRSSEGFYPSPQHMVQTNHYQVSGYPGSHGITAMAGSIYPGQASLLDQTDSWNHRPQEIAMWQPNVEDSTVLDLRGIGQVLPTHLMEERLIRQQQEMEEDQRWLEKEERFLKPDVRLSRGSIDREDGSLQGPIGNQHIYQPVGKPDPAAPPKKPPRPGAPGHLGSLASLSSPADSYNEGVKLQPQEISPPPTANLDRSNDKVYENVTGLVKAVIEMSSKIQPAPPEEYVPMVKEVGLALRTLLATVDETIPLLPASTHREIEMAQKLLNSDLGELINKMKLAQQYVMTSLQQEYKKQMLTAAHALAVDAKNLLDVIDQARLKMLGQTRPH
For assay [4], the system named is Fibrinogen (Alexa647-labelled). Briefly: Alexa647-fibrinogen binding to printed small molecules – biochemical, small-molecule microarray, 635/667 nm fluorescence, artefact control for SMM control-protein annotation, profiling panel (AID 1131).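 Further: z-score merges 667 nm fluorescence with per-spot signal-to-noise over triplicate slides.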 The settings on record: fibrinogen-A647 binding fluorescence, higher = more signal.
Assay [5] has as its target Follistatin (Homo sapiens) (UniProt P19883). In words: FST protein binding to printed compounds – biochemical, small-molecule microarray, 635/667 nm fluorescence, primary screen (AID 1132). As to conditions: 635 nm fluorescence, higher = more signal.
Assay [6] addresses Fibroblast growth factor 2 (Homo sapiens) (UniProt P09038). Briefly: basic fibroblast growth factor binding to printed compounds – biochemical, small-molecule microarray, 635/667 nm fluorescence, primary screen (AID 1133). The settings on record: FGF2, fluorescence 635/667, higher = more signal.
Assay [7] in a line: JC-1 mitochondrial potential readout, lung cancer cells – cell-based, A549, JC-1 fluorescence, basal, 24 h, 100 nL, profiling panel (AID 1138).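 Further: A549 lung adenocarcinoma cells under basal conditions with no added stimulus; test concentration not given here.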 The settings on record: higher = more signal.
A further assay deals with Lefty1. Briefly: Lefty1 protein binding to printed compounds – biochemical, small-molecule microarray, 635/667 nm fluorescence, primary screen (AID 1139). As to conditions: fluorescence 635/667, higher = more signal.
The test system of assay [8] is wheat germ agglutinin (Triticum aestivum), Alexa647-labelled. Briefly: Alexa647-WGA lectin binding to printed small molecules – biochemical, small-molecule microarray, 635/667 nm fluorescence, artefact control for SMM control-protein annotation, profiling panel (AID 1140).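 Further: score merges 667 nm feature emission with signal to noise over triplicate slides.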 The settings on record: WGA-A647 binding, 635 nm fluorescence, higher = more signal.
Assay [9] addresses Luciferin 4-monooxygenase (Photinus pyralis) (UniProt P08659). In words: inhibition of purified Photinus pyralis luciferase – biochemical, luminescence, purified enzyme, 2006 set, primary screen (AID 1141).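 Further: cell-free assay with purified firefly luciferase at 100 ng per well in PBS; test concentration not given here.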 The settings on record: purified firefly luciferase, SteadyGlo luminescence, 30 min; higher = more signal, called active from +8 up or from −8 down.
Assay [10] concerns Wnt5a (protein binding on small-molecule microarray). In words: small molecules binding Wnt5a protein – biophysical, small-molecule microarray, 635/667 nm fluorescence, primary screen (AID 1142).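 Further: fluorescence read at 667 nm with signal to noise per printed feature.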 The settings on record: 635 nm fluorescence, higher = more signal.
The nature of assay [11]: ATP-based viability of Huh7 replicon cells – cell-based, CellTiter-Glo luminescence, basal, 48 h, cytotoxicity control for HCV replication inhibitor project, primary screen (AID 1143).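 Further: Huh7 hepatoma cells carrying a hepatitis C replication reporter with no stimulus; test concentration not given here.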 As to conditions: higher = more signal, called active from +8 up or from −8 down.
Assay [12] is described as follows: Pseudomonas biofilm growth suppression – PAO1 strain, BacTiter-Glo luminescence, LB-PBS, primary screen (AID 1144). The settings on record: P. aeruginosa PAO1 biofilm, 12 h, higher = more signal.
A short description of assay [13]: basal CRE-LacZ reporter activity in PC12 – cell-based, unstimulated, primary screen (AID 1145). The settings on record: no forskolin, luminescence, 4.5 h, higher = more signal, called active from +8 up or from −8 down.
Assay [14] can be described thus: forskolin-driven CRE-LacZ activity in PC12 – cell-based, CRE-LacZ reporter, forskolin-stimulated, primary screen (AID 1146).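 Further: PC12 cells with 6xCRE LacZ reporter stimulated by forskolin 10 µM; beta-galactosidase reporter signal reflecting CREB driven transcription.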 As to conditions: luminescence, 4.5 h, higher = more signal, called active from +8 up or from −8 down.
The target in assay [15] is Streptavidin (Streptomyces avidinii) (UniProt P22629). Briefly: compounds binding control protein streptavidin – biophysical, small-molecule microarray, 635/667 nm fluorescence, artefact control for SMM compound annotation, primary screen (AID 1147).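 Further: signal reflects streptavidin binding to arrayed compounds as a control protein.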 As to conditions: higher = more signal.
Streptavidin (Streptomyces avidinii), sequence (P22629 whole entry, looked up): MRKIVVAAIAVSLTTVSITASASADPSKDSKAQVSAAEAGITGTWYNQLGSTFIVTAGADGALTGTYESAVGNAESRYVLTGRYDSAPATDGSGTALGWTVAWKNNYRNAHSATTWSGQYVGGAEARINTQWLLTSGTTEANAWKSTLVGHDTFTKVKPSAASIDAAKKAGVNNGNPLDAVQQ
Assay [16] is described as follows: probe aInhba binding on compound microarray – biochemical, small-molecule microarray, 635/667 nm fluorescence, primary screen (AID 1148).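 Further: score merges 667nm spot fluorescence with signal-to-noise for antibody binding to printed compounds.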 As to conditions: higher = more signal.
For assay [17], the target named is Torsin-1A (Homo sapiens) (UniProt O14656). In words: TOR1A wild-type binding on microarray – cell lysate, small-molecule microarray, lysate, 635/667 nm, primary screen (AID 1149). The settings on record: COS7 hTOR1A-WT lysate, 635 nm fluorescence, higher = more signal.
Torsin-1A (Homo sapiens), sequence (O14656 whole entry, looked up): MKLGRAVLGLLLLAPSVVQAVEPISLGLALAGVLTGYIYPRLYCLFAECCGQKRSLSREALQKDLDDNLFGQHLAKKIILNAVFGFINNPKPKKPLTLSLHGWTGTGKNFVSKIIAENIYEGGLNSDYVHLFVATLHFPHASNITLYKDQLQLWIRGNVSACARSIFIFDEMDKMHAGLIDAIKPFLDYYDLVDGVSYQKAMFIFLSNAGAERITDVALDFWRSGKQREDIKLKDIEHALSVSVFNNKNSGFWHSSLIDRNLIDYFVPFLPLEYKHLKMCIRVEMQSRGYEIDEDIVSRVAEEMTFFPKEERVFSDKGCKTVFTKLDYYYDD
The target is the same in assay [18]. In words: torsin A mutant lysate binding on microarrays – cell lysate, small-molecule microarray, COS7 lysate, 635/667 nm fluorescence, primary screen (AID 1150).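 Further: score pools 667 nm emission and signal to noise measuring lysate protein binding.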 As to conditions: COS7 hTOR1A mutant lysate, 635 nm fluorescence, higher = more signal.
Assay [19] has as its system Sonic hedgehog protein (Shh). Briefly: Sonic hedgehog microarray binding compounds – biochemical, small-molecule microarray, 635/667 nm fluorescence, primary screen (AID 1151).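 Further: Shh protein binding to compounds spotted on small-molecule microarray slides; score combines spot fluorescence intensity with signal-to-noise across triplicate slides.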 The settings on record: 635 nm fluorescence, higher = more signal.

Follistatin (Homo sapiens), sequence (P19883 whole entry, looked up): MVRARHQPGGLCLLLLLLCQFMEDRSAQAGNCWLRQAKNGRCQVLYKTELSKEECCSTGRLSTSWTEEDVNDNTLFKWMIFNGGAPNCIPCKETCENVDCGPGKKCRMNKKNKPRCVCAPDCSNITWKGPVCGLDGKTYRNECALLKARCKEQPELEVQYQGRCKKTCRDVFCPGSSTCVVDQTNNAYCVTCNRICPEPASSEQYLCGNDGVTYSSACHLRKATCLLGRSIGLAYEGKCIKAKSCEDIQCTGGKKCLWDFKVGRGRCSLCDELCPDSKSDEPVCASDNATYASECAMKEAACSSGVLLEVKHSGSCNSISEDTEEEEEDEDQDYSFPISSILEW
Luciferin 4-monooxygenase (Photinus pyralis), sequence (P08659 whole entry, looked up): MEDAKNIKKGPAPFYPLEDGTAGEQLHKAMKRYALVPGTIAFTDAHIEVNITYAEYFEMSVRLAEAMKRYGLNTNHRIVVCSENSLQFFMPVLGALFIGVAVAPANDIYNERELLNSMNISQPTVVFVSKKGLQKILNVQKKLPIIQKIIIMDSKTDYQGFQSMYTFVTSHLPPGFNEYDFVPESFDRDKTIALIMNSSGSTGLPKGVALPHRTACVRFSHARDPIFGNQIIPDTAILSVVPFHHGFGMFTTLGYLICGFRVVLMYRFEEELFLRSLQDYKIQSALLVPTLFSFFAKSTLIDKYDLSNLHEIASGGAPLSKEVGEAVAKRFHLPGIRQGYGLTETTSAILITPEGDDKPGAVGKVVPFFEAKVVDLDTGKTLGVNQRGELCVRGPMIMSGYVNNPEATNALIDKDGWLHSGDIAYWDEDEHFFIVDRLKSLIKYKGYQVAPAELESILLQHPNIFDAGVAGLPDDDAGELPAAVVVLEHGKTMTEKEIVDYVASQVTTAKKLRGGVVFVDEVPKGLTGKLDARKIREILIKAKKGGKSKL
Fibroblast growth factor 2 (Homo sapiens), sequence (P09038 whole entry, looked up): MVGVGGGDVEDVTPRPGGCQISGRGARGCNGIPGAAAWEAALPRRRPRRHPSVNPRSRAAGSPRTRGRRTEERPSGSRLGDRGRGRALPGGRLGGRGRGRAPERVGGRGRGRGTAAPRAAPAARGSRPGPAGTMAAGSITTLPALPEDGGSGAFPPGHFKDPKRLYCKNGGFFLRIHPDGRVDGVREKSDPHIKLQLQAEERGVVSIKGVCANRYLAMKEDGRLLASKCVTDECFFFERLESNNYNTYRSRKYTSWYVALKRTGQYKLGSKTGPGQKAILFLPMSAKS

For `COc1ccc(C(=O)Nc2ccc(CN3C(=O)[C@@]4(O[C@@H](CCn5cc([C@H](O)c6ccccc6)nn5)[C@H]([Si](C)(C)c5ccc(OC)cc5)[C@H]4C)c4ccccc43)cc2)cc1`, the composite z-score was 0.848 in [1]; -0.024 in assay [2]; -0.103 in assay [3]; 0.579 in assay [4]; 0.836 in assay [5]; -0.019 in assay [6]. Further, the composite z-score in the assay on Lefty1 is 0.526; in assay [8], 0.376; in assay [10], -0.0152; in assay [15], 0.865; in [16], -0.0405; with Torsin-1A (Homo sapiens) [17], 0.253. Also, the values for the composite z-score (in the assay with Torsin-1A (Homo sapiens) [18]; in [19]) were 0.163 and 1.51, respectively. For the same compound, the z-score in [7] was 1.83; in [9] it was -0.753 (inactive); in [11], -3.46 (inactive); in [12] it was -0.576 (inactive); in assay [13], 2.4 (inactive); in [14] it was -1.04 (inactive).
As to `COC(=O)c1c(CC[C@@H](CO)NC(=O)N[C@@H](C)Cn2cc(C3(O)CCCCC3)nn2)oc(C(C)=O)c1C(=O)OC`, the composite z-score was 2.77 in assay [1]; 1.12 in assay [2]; -0.262 in [3]; 0.747 in [4]; 1.22 in assay [5]; 1.29 in assay [6]. For the same compound, the composite z-score in the assay with Lefty1 is 1.66; in [8], 0.696; in [10], 0.315; in assay [15], 0.533; in assay [16] it was 0.225; in the assay with Torsin-1A (Homo sapiens) [17], 1.07. The composite z-score stood at 0.91 with Torsin-1A (Homo sapiens) [18] and 2.06 in assay [19]. Also, the z-score in assay [7] was -1; in [9], 0.599 (inactive); in assay [11] it was -2.63 (inactive); in assay [12], -1.04 (inactive); in assay [13], 1.59 (inactive); in [14] it was 0.214 (inactive).
Consider `C=CCN(Cc1ccccc1)C(=O)C(c1cccs1)N(CCOCCO)C(=O)/C=C\C(=O)O` (stereo not given), for which the composite z-score in assay [1] is -0.187; in [2] it was -0.92; in assay [3], -0.374; in assay [4] it was -2.2; in assay [5], -2.64; in assay [6] it was -2.43. The composite z-score in the assay with Lefty1 is -2.47; in assay [8] it was -0.47; in [10], -1.17; in assay [15], -1.28; in assay [16], -0.34; in the assay with Torsin-1A (Homo sapiens) [17], -3.64. For the same compound, the composite z-score is -3.08 with Torsin-1A (Homo sapiens) [18] and -0.933 in assay [19]. In addition, the z-score is 0.316 in assay [7]; -3.93 (inactive) in assay [9]; -0.247 (inactive) in [11]; -1.93 (inactive) in assay [12]; -1.58 (inactive) in assay [13]; -0.949 (inactive) in assay [14].
Regarding `CC(C)N1C(=O)[C@@]2(Cc3ccccc31)c1ccccc1C(=O)N(C1CCCCC1)[C@H]2c1ccc(CO)cc1`, the composite z-score in [1] is -0.192; in assay [2], 0.37; in [3] it was -0.0723; in assay [4], 0.193; in [5], 1.33; in [6], 0.254. The composite z-score in the assay on Lefty1 was 0.958; in assay [8] it was -0.01; in assay [10] it was 0.0034; in assay [15], -0.169; in assay [16], -0.0987; in the assay with Torsin-1A (Homo sapiens) [17], -0.245. The composite z-score was 0.333 with Torsin-1A (Homo sapiens) [18] and 1.99 in assay [19]. For the same compound, the z-score in [7] was -0.958; in assay [9], 1.11 (inactive); in assay [11] it was -0.8 (inactive); in assay [12] it was -0.868 (inactive); in assay [13], -0.141 (inactive); in assay [14], 0.815 (inactive).
As for `C=CCOC(=O)[C@@H]1[C@H]2C(=O)O[C@H](c3ccccc3)[C@H](c3ccccc3)N2[C@H](c2ccc(OCCOC(=O)[C@@H]3C[C@@H]4C(=O)N[C@@H](CCCC[N+](C)(C)C)C(=O)N4[C@@H]3c3cccc(OCCO)c3)cc2)[C@@]12C(=O)Nc1ccc(I)cc12`, the composite z-score in assay [1] came to 1.13; in [2], 1.17; in assay [3], 1.15; in assay [4] it was 0.531; in assay [5], 1.41; in assay [6], 1.79. Moreover, the composite z-score is 1.64 in the assay on Lefty1; 0.347 in [8]; 0.596 in [10]; 0.337 in [15]; -0.122 in assay [16]; 0.993 with Torsin-1A (Homo sapiens) [17]. Further, the values for the composite z-score (with Torsin-1A (Homo sapiens) [18]; in [19]) were 1.15 and 1.99, respectively. The z-score in assay [7] was -1.2; in [9], -1.82 (inactive); in [11], -2.13 (inactive); in assay [12], -1.22 (inactive); in [13], 0.0084 (inactive); in assay [14] it was 1.83 (inactive).
